# Measurements published in PubChem BioAssay (Tox21).
# Where “and” joins values, the source holds several entries; their conditions need not be identical. Equal entries are not always repeated. Some compounds were tested as several samples or in several runs, with calls that do not always agree. Calls of active or inactive are those of the source. Where a call stands in place of a potency, no number is given. Unless noted, the call rests on the fitted dose curve; in most records, active means well fitted curve in the direction sought with a large enough effect in the repeat runs; inconclusive means weak or mixed curves; inactive means no such curve, though single readings can be large; an effect the other way counts as inactive or inconclusive.
# Key:
# [1] = qHTS assay for small molecules that induce genotoxicity in human embryonic kidney cells expressing luciferase-tagged ATAD5 (AID 651632); further: nearly all actives have a fitted effect of over 15% in size; further: potency means the concentration at half of the fitted maximal effect
# Procedure, shortened: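 A rise in luciferase signal from ATAD5-tagged HEK293T cells marks genetic stress. Cells were exposed to compounds for 16 hr at 37C, 5% CO2, then luciferase was quantified after a 30 min room-temperature incubation with Amplite.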
# [2] = qHTS assay for small molecule agonists of the p53 signaling pathway - cell viability (AID 651633; calls by dose curve; further: nearly all actives have a fitted effect of over 30% in size; further: potency means the concentration at half of the fitted maximal effect)
# Procedure, shortened: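 Viability counter-read: CellTiter-Glo luminescence (30 min, room temperature) in the same p53RE-bla plates. These plates had been exposed to compounds for 16 h at 37 C.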
# [3] = qHTS assay for small molecules that induce genotoxicity in human embryonic kidney cells expressing luciferase-tagged ATAD5 - cell viability (AID 651634; calls by dose curve; further: nearly all actives have a fitted effect of over 25% in size; further: potency means the concentration at half of the fitted maximal effect)
# Procedure, shortened: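 Cytotoxicity counter-readout: after 15.5 hr compound treatment at 37C, live-cell protease activity in ATAD5-luciferase HEK293T cells measured by CellTiter-Fluor fluorescence, 30 min development at 37C.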
# [4] = qHTS assay for small molecule disruptors of the mitochondrial membrane potential - cell viability (AID 720634; calls by dose curve; further: nearly all actives have a fitted effect of over 20% in size; further: potency means the concentration at half of the fitted maximal effect)
# Procedure, shortened: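 Cytotoxicity was quantified from ATP content by CellTiter-Glo luminescence in the same wells as the MMP dye read-out. HepG2 (2,000 cells/well) were plated overnight and exposed to compounds for 1 hr at 37 C.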
# [5] = qHTS assay for small molecule disruptors of the mitochondrial membrane potential (AID 720635); further: potency means the concentration at half of the fitted maximal effect
# Procedure, shortened: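 Mitochondrial membrane potential tracked with Mito-MPS dye, red aggregates (ex 540/em 590 nm) against green monomers (ex 490/em 535 nm). Compound treatment 1 hr at 37C, dye 30 min in HepG2.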
# [6] = qHTS assay to test for compound auto fluorescence at 590 nm (red) in HepG2 cells (AID 720674)
# Procedure, shortened: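 Red autofluorescence (Ex/Em 540/590 nm, Rose Bengal sodium equivalents) was measured in HepG2 cells, 2,000 per well in MEM plus 10% FBS, plated overnight at 37 C. Readings were taken 1 hr after adding 23 nL compound or DMSO, at 37 C and 5% CO2.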
# [7] = qHTS assay to test for compound auto fluorescence at 460 nm (blue) in HEK293 cells (AID 720678)
# Procedure, shortened: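 Blue read-out at excitation 405 nm and emission 460 nm follows overnight compound exposure of HEK293 cells at 37C in 5% CO2. Activity is given as auto fluorescence equivalency to triamterene.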
# [8] = qHTS assay to test for compound auto fluorescence at 590 nm (red) in HEK293 cells (AID 720679)
# Procedure, shortened: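 Red channel, Ex/Em 540/590nm; signal expressed as equivalency to Rose Bengal sodium. HEK293, 2,000 cells/well, 10% dialyzed FBS; 23 nL compound pinned after 4-5 hr attachment; overnight 37C/5% CO2 before reading.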
# [9] = qHTS assay to test for compound auto fluorescence at 535 nm (green) in HEK293 cells (AID 720680)
# [10] = qHTS assay to test for compound auto fluorescence at 460 nm (blue) in HEK293 cell free culture (AID 720681)
# Procedure, shortened: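 Blue fluorescence (Ex 405/Em 460 nm, triamterene-equivalent) was read immediately after pin transfer of compound or DMSO into medium (DMEM, 10% FBS) without cells.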
# [11] = qHTS assay to test for compound auto fluorescence at 590 nm (red) in HEK293 cell free culture (AID 720683)
# Procedure, shortened: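 Red-channel autofluorescence of compounds in culture medium (DMEM, 10% FBS), no cells, measured at 540/590 nm. Rose Bengal sodium is the reference fluorophore for equivalence.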
# [12] = qHTS assay to test for compound auto fluorescence at 590 nm (red) in HepG2 cell free culture (AID 720684)
# Procedure, shortened: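 Cell-free; medium MEM + 10% FBS; compound or DMSO added by pintool; read Ex 540/Em 590 nm; Rose Bengal sodium as red reference fluorophore.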
# [13] = qHTS assay to test for compound auto fluorescence at 460 nm (blue) in HepG2 cell free culture (AID 720685)
# Procedure, shortened: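 Cell-free plates of MEM plus 10% FBS received 23 nL compound or DMSO vehicle; blue-channel (405/460 nm) intensity scored against triamterene as reference fluorophore.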
# [14] = qHTS assay to test for compound auto fluorescence at 535 nm (green) in HepG2 cell free culture (AID 720686)
# [15] = qHTS assay to test for compound auto fluorescence at 460 nm (blue) in HepG2 cells (AID 720687)
# Procedure, shortened: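 Blue-channel autofluorescence (Ex/Em 405/460 nm, triamterene-equivalent) was measured after 1 hr compound exposure at 37 C, 5% CO2. Cells were HepG2, plated overnight at 37 C in MEM plus 10% FBS.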
# [16] = target: Glucocorticoid receptor (Homo sapiens) (UniProt P04150); experiment: qHTS assay to identify small molecule agonists of the glucocorticoid receptor (GR) signaling pathway (AID 720691; active means well fitted activation curve with a large enough effect in the signal ratio in the repeat runs, not every such curve was filed as active; inconclusive means weak or mixed curves, or effect the other way; inactive means no such curve, though single readings can be large or run the other way; the % refers to the signal ratio; further: potency means the concentration at half of the fitted maximal effect); details: GR-bla HeLa, beta-lactamase reporter ratio, 18 h; activation: at 62.4 µM (top of the series)
# Sequence of Glucocorticoid receptor (Homo sapiens) (P04150 whole entry, looked up): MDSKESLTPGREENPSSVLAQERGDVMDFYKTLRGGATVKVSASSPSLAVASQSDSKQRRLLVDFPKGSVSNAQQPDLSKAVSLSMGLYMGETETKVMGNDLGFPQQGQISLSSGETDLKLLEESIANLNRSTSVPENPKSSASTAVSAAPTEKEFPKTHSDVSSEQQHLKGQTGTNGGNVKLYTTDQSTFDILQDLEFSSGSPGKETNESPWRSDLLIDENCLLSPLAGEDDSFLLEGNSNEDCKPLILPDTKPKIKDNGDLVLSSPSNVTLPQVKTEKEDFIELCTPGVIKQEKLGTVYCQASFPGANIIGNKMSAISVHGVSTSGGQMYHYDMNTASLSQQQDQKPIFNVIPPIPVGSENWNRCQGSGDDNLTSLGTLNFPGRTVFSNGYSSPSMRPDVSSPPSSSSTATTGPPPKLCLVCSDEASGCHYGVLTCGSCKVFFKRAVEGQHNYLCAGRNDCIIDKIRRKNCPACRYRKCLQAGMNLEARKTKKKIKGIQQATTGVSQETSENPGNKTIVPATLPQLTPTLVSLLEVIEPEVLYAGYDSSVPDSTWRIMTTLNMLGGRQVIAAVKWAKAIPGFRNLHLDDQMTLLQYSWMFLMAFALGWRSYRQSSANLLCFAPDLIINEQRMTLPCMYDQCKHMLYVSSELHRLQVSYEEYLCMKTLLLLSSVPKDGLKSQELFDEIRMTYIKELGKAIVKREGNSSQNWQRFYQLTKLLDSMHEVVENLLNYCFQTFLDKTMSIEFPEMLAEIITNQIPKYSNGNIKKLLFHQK
# Procedure, shortened: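 Agonist-mode qHTS in HeLa cells stably expressing a glucocorticoid-response-element beta-lactamase reporter. Fluorescence intensity read with FRET substrate (2 h, room temperature) after 18 h compound treatment at 37 C.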
# [17] = target: Glucocorticoid receptor (Homo sapiens) (UniProt P04150); experiment: qHTS assay to identify small molecule antagonists of the glucocorticoid receptor (GR) signaling pathway (AID 720692; active means well fitted inhibition curve with a large enough effect in the signal ratio in the repeat runs, not every such curve was filed as active; inconclusive means weak or mixed curves, or effect the other way; inactive means no such curve, though single readings can be large or run the other way; the % refers to the signal ratio; further: potency means the concentration at half of the fitted maximal effect)
# Procedure, shortened: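 Inhibition of dexamethasone-driven (5 nM final) beta-lactamase expression was measured in GRE-reporter HeLa cells over 18 h at 37C. Fluorescence was read after 2 h with the B/G FRET substrate at room temperature.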
# [18] = qHTS assay to test for compound auto fluorescence at 535 nm (green) in HepG2 cells (AID 720675)
# [19] = qHTS assay to test for compound auto fluorescence at 535 nm (green) in HEK293 cell free culture (AID 720682)
# Procedure, shortened: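 No cells present: wells hold DMEM supplemented with 10% FBS, into which compound or vehicle is pinned. Green emission is then recorded (485 nm excitation, 535 nm emission) and scaled to fluorescein.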
# [20] = qHTS assay for small molecule agonists of the p53 signaling pathway (AID 651631; calls by dose curve; further: potency means the concentration at half of the fitted maximal effect; nearly all actives have a fitted effect of over 15% in size)
# Procedure, shortened: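 Agonist mode screen using a stably integrated beta-lactamase gene under p53 response elements in HCT-116 cells. Compound exposure lasts 16 h at 37 °C; fluorescence intensity is measured following 2 h FRET substrate loading.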
structure (smiles),measurement,setting,value
CCCCc1ccccc1,Potency,[1],inactive
same,Potency,[2],inactive
same,Potency,[3],inactive
same,Potency,[4],inactive
same,Potency,[5],inactive
same,outcome,[6],inactive
same,Potency,[7],inactive
same,outcome,[8],inactive
same,outcome,[9],inactive
same,Potency,[10],inactive
same,outcome,[11],inactive
same,outcome,[12],inactive
same,Potency,[13],inactive
same,Potency,[14],inactive
same,Potency,[15],inactive
same,Potency,[16],inactive
same,Potency,[17],inactive
C=CCOC(=O)c1ccccc1N,Potency,[1],inactive
same,Potency,[2],inactive
same,Potency,[3],inactive
same,Potency,[4],inactive
same,Potency,[5],inactive
same,outcome,[6],inactive
same,Potency,[18],inactive
same,Potency,[7],inactive
same,outcome,[8],inactive
same,outcome,[9],inactive
same,Potency,[10],inactive
same,outcome,[19],inactive
same,outcome,[11],inactive
same,outcome,[12],inactive
same,Potency,[13],inactive
same,Potency,[14],inactive
same,Potency,[15],inactive
same,Potency,[16],inactive
CN(C)C(=S)SSC(=S)N(C)C,Potency,[1],19.1 µM (active)
same,Potency,[2],29.8 µM (active) and 26.9 µM (active) and 27.3 µM (active)
same,Potency,[3],6.68 µM (active) and 26.9 µM (active)
same,Potency,[4],inactive
same,Potency,[5],335 nM (active) and 30.2 µM (active) and 54.5 nM (active)
same,outcome,[6],inactive
same,Potency,[18],inactive
same,Potency,[7],inactive
same,outcome,[9],inactive
same,Potency,[10],inactive
same,outcome,[19],inactive
same,outcome,[11],inactive
same,outcome,[12],inactive
same,Potency,[13],inactive
same,Potency,[14],inactive
same,Potency,[15],inactive
same,activation,[16],-15.4% [inconclusive] (active) and -4.77% [inconclusive] (active)
c1csc(-c2ccc(-c3cccs3)s2)c1,Potency,[20],34.4 µM (active)
same,Potency,[3],inactive
same,Potency,[5],61.1 µM (active)
same,outcome,[6],inactive
same,Potency,[7],inactive
same,outcome,[8],inactive
same,Potency,[10],inactive
same,outcome,[11],inactive
same,outcome,[12],inactive
same,Potency,[14],inactive
same,Potency,[16],49 µM (active)
CCCCCCCCCCCCCCn1cc[n+](C)c1,Potency,[1],inactive
same,Potency,[2],43.4 µM (active) and 67.8 µM (active) and inactive
same,Potency,[3],61.3 µM (active)
same,Potency,[4],54.6 µM (active) and inactive
same,Potency,[5],10.7 µM (active) and 34.3 µM (active)
same,outcome,[6],inactive
same,Potency,[18],inactive
same,Potency,[7],inactive
same,outcome,[8],inactive
same,outcome,[9],inactive
same,Potency,[10],inactive
same,outcome,[19],inactive
same,outcome,[11],inactive
same,outcome,[12],inactive
same,Potency,[13],inactive
same,Potency,[14],inactive
same,Potency,[15],inactive
BrCC(Br)(Br)Br,Potency,[20],7.11 µM (active)
same,Potency,[2],inactive
same,Potency,[4],inactive
same,outcome,[6],inactive
same,Potency,[18],inactive
same,Potency,[7],inactive
same,outcome,[8],inactive
same,outcome,[9],inactive
same,Potency,[10],inactive
same,outcome,[19],inactive
same,outcome,[11],inactive
same,outcome,[12],inactive
same,Potency,[13],inactive
same,Potency,[14],inactive
same,Potency,[15],inactive
CCOP(=O)(OCC)Oc1nc(Cl)c(Cl)cc1Cl,Potency,[1],inactive
same,Potency,[2],inactive
same,Potency,[3],inactive
same,Potency,[4],inactive
same,Potency,[5],60.8 µM (active)
same,outcome,[6],inactive
same,Potency,[18],inactive
same,Potency,[7],inactive
same,outcome,[8],inactive
same,outcome,[9],inactive
same,Potency,[10],inactive
same,outcome,[19],inactive
same,outcome,[11],inactive
same,outcome,[12],inactive
same,Potency,[13],inactive
same,Potency,[14],inactive
same,Potency,[15],inactive
same,Potency,[16],inactive
same,Potency,[17],27.4 µM (active)
O=[N+]([O-])c1cc(C(F)(F)F)c(Cl)c([N+](=O)[O-])c1Nc1ncc(C(F)(F)F)cc1Cl,Potency,[1],inactive
same,Potency,[2],27.3 µM (active)
same,Potency,[3],30.6 µM (active)
same,Potency,[4],172 nM (active)
same,Potency,[5],0.243 µM (active)
same,outcome,[6],inactive
same,Potency,[18],inactive
same,Potency,[7],inactive
same,outcome,[8],inactive
same,outcome,[9],inactive
same,Potency,[10],inactive
same,outcome,[19],inactive
same,outcome,[11],inactive
same,outcome,[12],inactive
same,Potency,[13],inactive
same,Potency,[14],inactive
same,Potency,[15],inactive
COC(=O)C(C)N(C(=O)c1ccco1)c1c(C)cccc1C (stereo not given),Potency,[1],inactive
same,Potency,[2],inactive
same,Potency,[3],inactive
same,Potency,[4],inactive
same,Potency,[5],inactive
same,outcome,[6],inactive
same,Potency,[18],inactive
same,Potency,[7],inactive
same,outcome,[8],inactive
same,outcome,[9],inactive
same,Potency,[10],inactive
same,outcome,[19],inactive
same,outcome,[11],inactive
same,outcome,[12],inactive
same,Potency,[13],inactive
same,Potency,[14],inactive
same,Potency,[15],inactive
same,Potency,[16],inactive
same,Potency,[17],inactive
